# Assay outcomes (PubChem)
# An excerpt weighted towards active compounds, which were near 6% of everything screened.
# D3 antag = D3 dopamine receptor (human) antagonism. P35462. D3R cells, DiscoveRx beta-arrestin luminescence, antagonist mode; stronger effect = lower value. max response, negative = inhibition, %. hit rate 2.5% among 360,000. AID 652054; in the data active = max response below about -50%; inconclusive = no clear call, values can overlap the other calls; note: % is set by controls: 0 for no effect and ±100 for the full control effect
# Target sequence (P35462 whole entry, looked up): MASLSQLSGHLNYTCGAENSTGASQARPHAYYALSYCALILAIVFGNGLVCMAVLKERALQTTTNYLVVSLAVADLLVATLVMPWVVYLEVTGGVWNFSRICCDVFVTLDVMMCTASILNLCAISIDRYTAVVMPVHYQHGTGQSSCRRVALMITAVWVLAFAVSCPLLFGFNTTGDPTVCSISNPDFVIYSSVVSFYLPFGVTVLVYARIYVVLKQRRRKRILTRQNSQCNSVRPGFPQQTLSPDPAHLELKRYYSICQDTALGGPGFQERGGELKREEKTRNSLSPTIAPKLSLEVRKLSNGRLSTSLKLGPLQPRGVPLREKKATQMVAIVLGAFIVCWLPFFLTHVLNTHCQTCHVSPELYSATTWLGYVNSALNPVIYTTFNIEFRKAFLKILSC
#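 Cells expressing the human receptor were seeded at 1500 cells/well, incubated overnight at 37 degrees C in 5% CO2, then exposed to library compounds with dopamine controls for 90 minutes at 37 degrees C before luminescent detection.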
# D1 PAM = potentiators of human D1 dopamine receptor. hit rate 0.036% among 360,000. potentiation, % at 10 µM. AID 504651. HEK293 TREx D1 cells, calcium flux, dopamine EC20 potentiation; in the data active = potentiation above about 30%; note: 0% is about no effect
# D1 antagonist = human D1 dopamine receptor antagonism; hit rate 3.2% among 360,000; activity change, negative = inhibition, % at 10 µM; AID 504652; HEK293 TREx D1 cells, calcium flux, dopamine EC80; stronger effect = lower value; in the data active = activity change below about -30%; note: % is set by controls: 0 for no effect and ±100 for the full control effect
#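 Antagonism measured as reduced calcium response to an EC80 dopamine addition following 180 s compound pre-read; cells were inducible HEK293 Trex D1 plated overnight at 30 C, read kinetically at 1 cycle/sec.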
# D1 agonist = activates the human D1 dopamine receptor; P21728; HEK293 T-REx D1 cells, calcium flux, agonist mode; activation, % at 2 µM; hit rate 1% among 360,000; AID 504660; in the data active = activation above about 30%; note: 0% is about no effect
#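 Tetracycline-induced HEK293 TREx D1 cells, force-coupled to calcium signalling, were dye-loaded with a no-wash calcium kit. Compound was pin-added after a 10 s baseline. Fluorescence was read kinetically at 1 cycle/s for 180 s, with calcium rises flagged as agonism.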
# DRD3 agonist = agonists of human D3 dopamine receptor; D3R DiscoveRx beta-arrestin cells, luminescence, 90 min; max activation, %; hit rate 0.58% among 410,000; AID 652048; in the data active = max activation above about 30%; note: 0% is about no effect
#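 Cells at 1500/well, incubated overnight, then treated with pinned compounds (dopamine as control) for 90 min at 37 degrees C. DiscoveRx reagent added for 30 - 60 minutes at room temperature; luminescence read.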
# An asterisk follows results filed as active; ? = inconclusive; · = no result given; ! = a repeat was not active.
SMILES,D3 antag,D1 PAM,D1 antagonist,D1 agonist,DRD3 agonist
CCc1ccc(-n2nc(CO)c(C(=O)NCCCc3ccccc3)n2)cc1,·,5,-21,7,0
CCc1nc(SCC(=O)Nc2ccc3c(c2)OCCO3)c2oc3ccccc3c2n1,-7,5,-34*,2,1
Cc1ccc(C(=O)NC2CCCCCC2)cc1S(=O)(=O)N1CCOCC1,0,-2,5,5,1
CCOC(=O)c1cc(-c2ccccc2)n(CCC(=O)NCCc2ccc(C)cc2)c1C,·,-7,-4,23,-13
Cn1c2ccccc2c(=O)c2c(=O)n(C3CCCCC3)c(-c3ccco3)nc21,-19,-9,-3,106*,-14
CCOc1ccc(-n2c(SCc3ccc(C(=O)OC)o3)nc3c([nH]c4ccccc43)c2=O)cc1,·,-2,5,0,-6
CCCN(C(=O)Cn1cnc2sc(C)c(S(=O)(=O)N3CCN(c4ncccn4)CC3)c2c1=O)c1cccc(C)c1,·,1,3,-1,-1
COc1ccc(CCC(C)NCC2CCCCC2)cc1 (centres undefined),-70*,-1,0,6,-11
Cc1c(F)cccc1NC(=O)C1CCCN1S(=O)(=O)c1ccc(F)cc1 (centres undefined),·,-2,-2,-1,19
COc1ccccc1N1CCN(CC(O)COc2ccc(C)c(C)c2)CC1 (centres undefined),-101*,-1,-22,9,-21
COc1cccc(Nc2ccc(-n3ccnc3)nn2)c1,1,-8,-66*,0,-11
O=c1ccc2ccc(O)cc2o1,10,·,·,·,2
Cc1ccc(-n2c(SCC(=O)NCc3ccco3)nc3c([nH]c4ccccc43)c2=O)cc1,-50*,-8,-17,2,0
COc1cc(Cl)c(C)cc1Nc1nc2ccccc2n2cnnc12,·,0,-13,1,-5
CCc1nn(CC(=O)NCCc2ccc(OC)cc2OC)c(=O)c2cc3sccc3n12,·,-4,-1,0,-16
CCOc1ccc(CCNC(=O)c2sc3nc4n(c(=O)c3c2C)CCCC4)cc1,·,-3,-8,1,1
Cc1csc(CNC(=O)C2CCC(=O)N(CCCc3ccccc3)C2)n1 (centres undefined),-4,-1,-14,2,4
CCCCOc1ccccc1C1CC(=O)NC2=C1C(=O)CCC2 (centres undefined),-5,-5,-48*,15,-15
CCn1c(SCC(=O)Nc2ccc3c(c2)OCO3)nnc1-c1cnccn1,-19,-8,-32*,0,-4
O=C(c1cc(-c2ccc(Cl)cc2)on1)N(Cc1ccc(F)cc1)Cc1ccco1,·,0,-39*,30*,-7
CN(C)CCN(Cc1ccccc1)c1ccccn1,?,-5,-31*!,4,-62
CCCCOC(=O)c1ccc(NC(=O)c2csnn2)cc1,·,-1,-7,-1,8
CC(C)N(Cc1ccccc1)C(=O)CN1C(=O)CSc2ccc(S(=O)(=O)N3CCCC3)cc21,·,-1,-5,1,-10
O=C(NCc1ccc(F)cc1)C1CCCCN1S(=O)(=O)c1ccc(F)cc1 (centres undefined),·,-4,-24,3,-15
Cc1csc2ncc(C(=O)NCc3ccccc3Cl)c(=O)n12,0,-4,-34*,1,-1
SMILES,D3 antag,D1 PAM,D1 antagonist,D1 agonist,DRD3 agonist
CCCCN(C)CCn1c(=S)[nH]c2ccc(N3CCOCC3)cc2c1=O,-66*,-6,-1,1,-3
O=C(CN1CCC(n2nnc3cc(F)ccc32)CC1)Nc1ccccc1N1CCOCC1,-55*,-8,-71*,1,-5
COc1ccc(C(=O)N2CCCC2)cc1,-13,-4,-4,2,-8
COc1cc(/C=N/NC(=O)c2cc(-c3cccc(OC(C)C)c3)nc3ccccc23)ccc1O,62,·,·,·,73*
c1ccc(Nc2nc(-c3ccccn3)cs2)cc1,-19,-8,9,4,-4
Cc1ccccc1C1C(C#N)=C2N=C(N)c3c(sc4c3CCCCC4)N2C2=C1C(=O)CCC2 (centres undefined),-76*,-2,-42*,2,-7
O=[N+]([O-])c1cc(-n2cnnn2)ccc1N1CCC(Cc2ccccc2)CC1,19,-3,-35*,-1,-1
Cc1cc(C)c(OCC(O)CN2CCN(c3ccccn3)CC2)c(C)c1 (centres undefined),0,-14,-8,4,106*
Cc1ccc(CNC(=O)c2cc3c(=O)n4cccc(C)c4nc3s2)cc1,·,1,-7,1,-8
CCOc1ccc(-n2c(=O)c3c(C)c(C)sc3n(Cc3ccccc3C)c2=O)cc1,·,5,-73*,-1,0
COc1ccccc1NC(=O)CSCc1cc(=O)c2cccc(Cl)c2[nH]1,·,-1,-48*,1,7
Cc1ccc(C(=O)CC(=O)c2ccccc2C)c(O)c1,-50*,4,-1,0,11
Cc1ccc(CNC(=O)Cn2cc(S(=O)(=O)Cc3ccccc3F)c3ccccc32)cc1,·,0,-12,32*,4
COc1ccc(OC)c(NC(=O)c2ccc(-c3nc(CSc4ccccc4)c(C)o3)cc2)c1,·,1,-32*,4,4
CCc1sc(C(=O)NC2CCN(C)CC2)cc1Br,-10,-10,-19,36*,7
O=C(NCCc1nc2ccccc2[nH]1)c1cccc(Br)c1,-7,-2,13,-1,-9
Cc1cc(Br)ccc1NC(=O)CN(C)C(=O)C1CSC2(C)CCC(=O)N12 (centres undefined),23,·,-33*,2,6
COc1ccc(Nc2c(C)cccc2C)cc1,-7,-17,-38*,3,-3
CCOc1ccccc1NC(=O)CC(c1ccc(F)cc1)N1Cc2ccccc2C1=O (centres undefined),·,-2,-5,8,-13
CC1C2CC(C(CN(C)C)/C2=N/O)C1(C)C (centres undefined),10,-5,-51*,2,0
Oc1ccc(CNc2cccc(C(F)(F)F)c2)c2cccnc12,·,0,7,6,·
N#CC(C(=O)NCc1ccccc1)c1nc2ccccc2nc1N1CCCC1 (centres undefined),-11,-7,11,8,4
CCN(CC)c1ccc([N+](=O)[O-])cc1/C=N/NC(=O)CC#N,-25,-3,-23,4,-3
COc1ccc(C(=O)C(CCCCC(CN(C)C)C(=O)c2ccc(OC)cc2)CN(C)C)cc1 (centres undefined),?,-10,-40*,24,-13
N#CCCN1CCN(S(=O)(=O)c2ccc(C3CCCCC3)cc2)CC1,8,-6,-19,0,-1
O=C(c1ccncc1)c1ccc(NC(=O)c2cccs2)cc1,4,-16,-35*,12,-1
Cc1ccc(S(=O)(=O)NCC(Nc2cccc(Cl)c2)c2ccccc2)cc1 (centres undefined),·,-4,7,1,-1
COc1cccc(C(=O)NCCSc2c(-c3ccc(F)cc3)[nH]c3ccccc23)c1OC,·,1,2,0,0
Cc1cc(C)nc(NC(=O)c2ccc([N+](=O)[O-])c(C)c2)n1,10,-5,4,3,2
